Gli-Sufu antag = Gli-Sufu pathway antagonists, primary screen, luciferase luminescence, Sufu-KO-LIGHT cells, uHTS. inhibition, % at 5 µM. 340,000 compounds, 0.74% hits. Sufu-KO-LIGHT fibroblasts, Gli luciferase reporter luminescence;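 active = inhibition above about 55%, limit read from the data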
esBAF inh = Bmi1 luciferase reporter increase in mESCs, primary screen, esBAF inhibitor project, mouse ES cells, Bmi1 luciferase knock-in, single point; 24 h; 100% = twice the neutral-well signal; reporter increase, % at 12.5 µM; 350,000 compounds, 2% hits; in the data active = activation above about 40%;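 note: a rise in the Bmi1 reporter signal indicates esBAF inhibition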
SMARCA2 act = SMARCA2 (BRM) function activators, primary screen, cell-based, luminescence, high throughput; MG213 cells, MMTV-luciferase reporter, dexamethasone, overnight; activation, % at 9.1 µM; 370,000 compounds, 1% hits; in the data active = activation above about 7.8%
697 NFkB inh = inhibitors of PMA/ionomycin-induced NF-kB reporter, 697 cells, primary screen, B-cell NF-kB inhibitor project, cell-based, luminescence, uHTS; 697 B-cell NF-kB luciferase reporter, 16 h; inhibition, % at 4 µM; 330,000 compounds, 0.33% hits; AID 435022, 2010; in the data active = inhibition above about 35%
Jurkat NFkB inh = inhibitors of induced NF-kB luciferase reporter, primary screen, TCR NF-kB activation inhibitor project, cell-based, luminescence, uHTS; Jurkat, PMA/ionomycin-induced NF-kB luciferase reporter; inhibition, % at 4 µM; 330,000 compounds, 0.53% hits; AID 435003, 2010; in the data active = inhibition above about 50%
Each line names hits and unclear results; the compound was inactive in the other large screens. Sampled rows, rich in hits. Any-hit rate of the full collection: about 3.3%.

COC(=O)c1ccc(N2C(=O)CC(N3CCOCC3)C2=O)cc1 (stereo not given)	none
CN(C)c1ccc(Nc2ccc([N+](=O)[O-])cn2)cc1	esBAF inh 50
Cc1ccc(-c2ccc(CCC(=O)O)n2-c2cccc(O)c2)cc1	esBAF inh 63
CCNC(=O)C[C@@H]1CC[C@@H](NC(=O)C2CCOCC2)[C@H](CO)O1	none (no result: Gli-Sufu antag, SMARCA2 act, 697 NFkB inh, Jurkat NFkB inh)
Cc1ccc(NC(=O)CCc2c(C)nn(-c3ccc(N4CCCCC4)nn3)c2C)cc1F	esBAF inh 69
Cc1ccc(NC(=S)Nc2cccc3cnccc23)cc1C	esBAF inh 45.5
COc1cccc(CC(=O)Nc2ncc(C)s2)c1	none
C[C@@H]1CCCCO[C@H](CN(C)Cc2ccc(C(=O)O)cc2)[C@@H](C)CN([C@H](C)CO)C(=O)c2cc(NS(=O)(=O)c3ccccc3)ccc2O1	none (no result: Gli-Sufu antag, SMARCA2 act, 697 NFkB inh, Jurkat NFkB inh)
Cc1c(C(=O)Nc2nccs2)oc2ccc(Br)cc12	esBAF inh 72.4
Cc1nn2cc(-c3ccc(Cl)cc3)cnc2c1Cl	esBAF inh 72.4
CC(C)Sc1nnc(-c2c[nH]c3ccccc23)n1C	esBAF inh 41
N/C(=N\OC(=O)COc1ccc(Cl)cc1Cl)c1ccccn1	none
O=C(Nc1nccs1)c1ccc(NC(=O)c2ccco2)cc1	esBAF inh 50
CC(C)(C)c1cc(C(=O)NN)n(Cc2ccc(F)cc2)n1	none (no result: esBAF inh)
CCCCOC(=O)c1ccc(-c2ccc(/C=N/NC(=S)NCC)o2)cc1	esBAF inh 46
OCc1cn(-c2ccccc2)nc1-c1ccco1	esBAF inh 42.0
COc1ccc(/C(O)=C2/C(=O)C(=O)N(CCN3CCOCC3)C2c2ccccn2)cc1 (stereo not given)	esBAF inh 44.2
COc1ccc(N=Nc2cc(OC)c(N)cc2OC)cc1	esBAF inh 51.1 (no result: 697 NFkB inh, Jurkat NFkB inh)
CC(C)OC(=O)CSc1nc2cc3c(cc2cc1C#N)OCO3	esBAF inh 59
CCCOc1ccc(C(=O)Nc2ccc(CN3CCOCC3)cc2)cc1	none
CC(C)N(Cc1ccc(F)cc1)C(=O)c1cc2ccccc2oc1=O	esBAF inh 47.5 (no result: Gli-Sufu antag)
CC(C)C#Cc1cnc2c(c1)C(=O)N([C@@H](C)CO)C[C@@H](C)[C@H](CN(C)C(=O)c1ccccn1)O2	none (no result: Gli-Sufu antag, SMARCA2 act, 697 NFkB inh, Jurkat NFkB inh)
COc1cc(NC(=O)c2cc3ccccc3cc2O)c(OC)cc1Cl	none
O=C(C#Cc1ccccc1)Nc1ccc(F)cc1	esBAF inh 49
Cc1c(C(=O)Nc2nccs2)oc2ccc(F)cc12	none
C[C@@H]1CCCCO[C@H](CN(C)S(=O)(=O)c2ccc(F)cc2)[C@H](C)CN([C@@H](C)CO)C(=O)c2cc(NC(=O)CCCN(C)C)ccc2O1	none (no result: Gli-Sufu antag, SMARCA2 act, 697 NFkB inh, Jurkat NFkB inh)
O=C(COc1ccc2c(c1)CCC2)Nc1ccccn1	esBAF inh 51
Cc1ccc(/C=N/NC(=O)C(O)c2ccccc2)o1 (stereo not given)	none
C[C@@H]1CN([C@H](C)CO)C(=O)c2cc(NS(=O)(=O)c3ccc(F)cc3)ccc2O[C@@H](C)CCCCO[C@@H]1CN(C)Cc1ccc(C(=O)O)cc1	none (no result: Gli-Sufu antag, SMARCA2 act, 697 NFkB inh, Jurkat NFkB inh)
CCOc1ccc(S(=O)(=O)Nc2ccc(C(=O)N3CCCC3)cc2)cc1	none
Cc1noc(C)c1NC(=O)Nc1ccc2c(c1)C(=O)N([C@@H](C)CO)C[C@@H](C)[C@@H](CN(C)S(=O)(=O)c1c(C)noc1C)O2	none (no result: Gli-Sufu antag, SMARCA2 act, 697 NFkB inh, Jurkat NFkB inh)
C/C(=N\Nc1ccccn1)c1ccc(C(C)C)cc1	esBAF inh 64
CC1CCCC(NC(=O)COC(=O)c2cc3ccccc3oc2=O)C1C (stereo not given)	esBAF inh 68
COC(=O)c1sccc1NC(=O)c1ccc(C)o1	none
CCCNC(=O)[C@@H]1[C@@H](CO)[C@@H]2Cn3c(ccc(C4=CCCC4)c3=O)[C@H]1N2CCC(F)(F)F	none (no result: Gli-Sufu antag, SMARCA2 act, 697 NFkB inh, Jurkat NFkB inh)
CC1=NN(c2ccccc2)C(=O)C1=Cc1ccccc1	none (no result: Gli-Sufu antag, 697 NFkB inh, Jurkat NFkB inh)
C=CCN(CC=C)c1cnn(-c2nc3ccccc3[nH]2)c(=O)c1Cl	none
CC(=O)c1ccc(-c2nc3ccccc3n2C)o1	esBAF inh 54.7
C[C@@H]1CN([C@@H](C)CO)C(=O)c2cccc(NC(=O)C3CCCCC3)c2O[C@@H]1CN(C)Cc1ccncc1	none (no result: Gli-Sufu antag, SMARCA2 act, 697 NFkB inh, Jurkat NFkB inh)
CC1CCN(c2ccc(C(=O)NCCc3ccccc3)cn2)CC1	esBAF inh 50.4
C[C@@H](O)C#Cc1cnc2c(c1)C(=O)N([C@@H](C)CO)C[C@H](C)[C@H](CN(C)C(=O)Cc1ccncc1)O2	none (no result: Gli-Sufu antag, SMARCA2 act, 697 NFkB inh, Jurkat NFkB inh)
Cc1cc2nc(-c3ccc(SCc4ccc(C(=O)O)cc4)nc3)[nH]c2cc1C	none (no result: esBAF inh, 697 NFkB inh, Jurkat NFkB inh)
Cc1cc(C)c2cc(C(=O)Nc3ccc4c(c3)OCO4)[nH]c2c1	none (no result: esBAF inh)
O=C(NCc1ccccc1)c1ccc(-c2cn[nH]c2)c2ccoc12	esBAF inh 57.2 (no result: Gli-Sufu antag, 697 NFkB inh, Jurkat NFkB inh)
C[C@@H]1CN([C@H](C)CO)C(=O)c2cc(NC(=O)Nc3ccccc3)ccc2O[C@@H](C)CCCCO[C@@H]1CN(C)Cc1ccc(C(F)(F)F)cc1	none (no result: Gli-Sufu antag, SMARCA2 act, 697 NFkB inh, Jurkat NFkB inh)
Cc1ccc(C(=O)NCCn2cc(SCC(=O)N3CCOCC3)c3ccccc32)cc1	esBAF inh 53
COc1ccc(NC(=O)Nc2ccc3c(c2)C(=O)N([C@@H](C)CO)C[C@H](C)[C@@H](CN(C)C(=O)NC(C)C)O3)cc1	none (no result: Gli-Sufu antag, SMARCA2 act, 697 NFkB inh, Jurkat NFkB inh)
COc1cc(C(C)=O)ccc1OCc1cc(C(=O)N(C)CCC2CCCCO2)no1 (stereo not given)	esBAF inh 51
Clc1ccccc1OCc1nc(-c2ccc(Br)o2)no1	esBAF inh 54
Cc1ccnc(NC(=O)c2ccc(Cl)c(S(=O)(=O)N3CCCC3)c2)c1	none (no result: esBAF inh)
COc1ccc(NC(=O)CCC(=O)Nc2ccc3nc(N4CCOCC4)cc(C)c3c2)c(OC)c1	esBAF inh 42
COc1ccc(CN(C)C[C@H]2Oc3ccc(NS(=O)(=O)c4ccc(C)cc4)cc3C(=O)N([C@H](C)CO)C[C@H]2C)cc1	none (no result: Gli-Sufu antag, SMARCA2 act, 697 NFkB inh, Jurkat NFkB inh)
CC(C)c1ncc(C(O)c2ccccc2)n1C (stereo not given)	none
CCCCC(CC)CN=C(N)NC(N)=NCCCCCCN=C(N)NC(N)=NCC(CC)CCCC (stereo not given)	Gli-Sufu antag 67 (no result: SMARCA2 act)
CCOC(=O)c1ccc2nc(NC(=O)c3cccs3)sc2c1	none
NNC(=O)c1ccc(COc2ccc3ccccc3c2)o1	none (no result: esBAF inh)
O=C(Nc1ccc(Cl)cc1)N[C@H]1CC[C@@H](CCn2cc(-c3ccccc3F)nn2)O[C@H]1CO	none (no result: Gli-Sufu antag, SMARCA2 act, 697 NFkB inh, Jurkat NFkB inh)
COc1cc(C)ccc1OCc1cc(C(=O)N2CCC(c3ccc(F)cc3)C2)no1 (stereo not given)	esBAF inh 82
O=C1C(=O)N(CCN2CCOCC2)C(c2ccccn2)/C1=C(/O)c1ccc(F)cc1 (stereo not given)	none (no result: esBAF inh)
COC(=O)c1c(NC(=O)c2ccc(C)o2)sc2c1CCCCC2	esBAF inh 63
Cc1cc(-c2nc(-c3ccc(C(C)(C)C)cc3)no2)no1	esBAF inh 61.8
O=C(Oc1ccc2ccccc2c1)c1ccco1	none
CCC(=O)N1[C@@H]2c3ccc(-c4ccccc4)c(=O)n3C[C@H]1[C@H](CO)[C@H]2C(=O)N(C)C	none (no result: Gli-Sufu antag, SMARCA2 act, 697 NFkB inh, Jurkat NFkB inh)
CCOc1ccc(OCCOc2ncnc3ccccc23)cc1	esBAF inh 45.5

Screens (PubChem)
